Assay results reported in PubChem BioAssay (NCI).
The panel holds about 83,000 compounds, 20% with a hit somewhere; the sample as a whole holds those more often.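 96-well plates, one dose, 48 hours. Percent growth reported; active if below 10.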 A number with no mark means an inactive call. Calls of active or inactive are those of the source.

Key:
Experiment in all cases: NCI-60 one-dose screen, 48 h (100 = growth as untreated, 0 = no growth, -100 = all killed)
Conditions in all cases: 10 µM unless noted
SR leukemia = test system: SR leukemia
RPMI-8226 leukemia = test system: RPMI-8226 leukemia
OVCAR-8 ovarian = test system: OVCAR-8 ovarian
OVCAR-5 ovarian = test system: OVCAR-5 ovarian
OVCAR-4 ovarian = test system: OVCAR-4 ovarian
SK-OV-3 ovarian = test system: SK-OV-3 ovarian
IGROV1 ovarian = test system: IGROV1 ovarian
OVCAR-3 ovarian = test system: OVCAR-3 ovarian
HS 578T breast = test system: HS 578T breast
NCI/ADR-RES ovarian = test system: NCI/ADR-RES ovarian

Q: What does the source list for `C/C(=N\NC(=O)c1ccccc1O)c1cccc(/C(C)=N/NC(=O)c2ccccc2O)n1`?
A: growth (SR leukemia): 16.6%; growth (RPMI-8226 leukemia): 41.4%; growth (OVCAR-8 ovarian): 32.3%; growth (OVCAR-5 ovarian): 78.9%; growth (OVCAR-4 ovarian): 35.4%; growth (SK-OV-3 ovarian): 45.6%; growth (IGROV1 ovarian): 61.8%; growth (OVCAR-3 ovarian): 9.77% (active); growth (HS 578T breast): 69.3%; growth (NCI/ADR-RES ovarian): 59.1%

Q: For `O=C1C(Cl)=C(Nc2ccc(O)cc2)C(=O)N1Cc1ccc(Cl)cc1`, which growth (SR leukemia) is on record?
A: 5.96% (active)

Q: And the growth (RPMI-8226 leukemia)?
A: 26.1%

Q: What about the growth (OVCAR-8 ovarian) of the same compound?
A: 65%

Q: What about the growth (OVCAR-5 ovarian) of the same compound?
A: 85.3%

Q: What about the growth (OVCAR-4 ovarian) of the same compound?
A: 77.5%

Q: What about the growth (SK-OV-3 ovarian) of the same compound?
A: 88.1%

Q: What about the growth (IGROV1 ovarian) of the same compound?
A: 30.5%

Q: What about the growth (HS 578T breast) of the same compound?
A: 78.6%

Q: And the growth (NCI/ADR-RES ovarian)?
A: 81.3%

Q: How did the growth (SR leukemia) turn out when `COC1=CC(c2ccc[nH]2)=N/C1=C\c1[nH]c(C)c(C(=O)OCc2ccccc2)c1C` was run?
A: 9.69% (active)

Q: And the growth (RPMI-8226 leukemia)?
A: -18% (active)

Q: What about the growth (OVCAR-8 ovarian) of the same compound?
A: -26.6% (active)

Q: And the growth (OVCAR-5 ovarian)?
A: -38.5% (active)

Q: What about the growth (OVCAR-4 ovarian) of the same compound?
A: -36.5% (active)

Q: What about the growth (SK-OV-3 ovarian) of the same compound?
A: 7.66% (active)

Q: And the growth (IGROV1 ovarian)?
A: -33.1% (active)

Q: What about the growth (OVCAR-3 ovarian) of the same compound?
A: -66% (active)

Q: What about the growth (HS 578T breast) of the same compound?
A: -37% (active)

Q: What about the growth (NCI/ADR-RES ovarian) of the same compound?
A: 0.894% (active)

Q: With `COc1ccc(-c2ccc3cnc4sc(-c5ccc(OC)cc5)nc4c3n2)cc1` as the compound, how does the growth (SR leukemia) read?
A: 83.7%

Q: And the growth (RPMI-8226 leukemia)?
A: 87.5%

Q: What about the growth (OVCAR-8 ovarian) of the same compound?
A: 96.3%

Q: And the growth (OVCAR-5 ovarian)?
A: 97.4%

Q: And the growth (OVCAR-4 ovarian)?
A: 96.9%

Q: What about the growth (SK-OV-3 ovarian) of the same compound?
A: 92.6%

Q: What about the growth (IGROV1 ovarian) of the same compound?
A: 94%

Q: What about the growth (OVCAR-3 ovarian) of the same compound?
A: 101%

Q: What about the growth (HS 578T breast) of the same compound?
A: 94.4%

Q: And the growth (NCI/ADR-RES ovarian)?
A: 92.9%

Q: How did the growth (SR leukemia) turn out when `CCc1ccc(Oc2cn[nH]c2-c2ccc(OCCc3ccc(F)cc3)cc2O)cc1` was run?
A: 101%

Q: What about the growth (RPMI-8226 leukemia) of the same compound?
A: 81%

Q: What about the growth (OVCAR-8 ovarian) of the same compound?
A: 101%

Q: And the growth (OVCAR-5 ovarian)?
A: 90.6%

Q: And the growth (OVCAR-4 ovarian)?
A: 89.5%

Q: What about the growth (SK-OV-3 ovarian) of the same compound?
A: 102%

Q: What about the growth (IGROV1 ovarian) of the same compound?
A: 97.3%

Q: What about the growth (OVCAR-3 ovarian) of the same compound?
A: 89.4%

Q: And the growth (HS 578T breast)?
A: 93.1%

Q: What about the growth (NCI/ADR-RES ovarian) of the same compound?
A: 89.2%

Q: `CCOc1ccc(NC(=O)CSc2oc(-c3ccccc3)nc2S(=O)(=O)c2ccc(F)cc2)cc1` was tested. Which growth (SR leukemia) did it give?
A: 69.8%

Q: And the growth (RPMI-8226 leukemia)?
A: 73%

Q: And the growth (OVCAR-8 ovarian)?
A: 49.5%

Q: What about the growth (OVCAR-5 ovarian) of the same compound?
A: 103%

Q: And the growth (OVCAR-4 ovarian)?
A: 66.1%

Q: What about the growth (SK-OV-3 ovarian) of the same compound?
A: 77.5%

Q: What about the growth (IGROV1 ovarian) of the same compound?
A: 94.8%

Q: And the growth (OVCAR-3 ovarian)?
A: 64.9%

Q: And the growth (HS 578T breast)?
A: 74.2%

Q: And the growth (NCI/ADR-RES ovarian)?
A: 67.3%

Q: `Cn1c(-c2ccc(Br)cc2)c(O)c(=O)c2c(F)cccc21` was tested. Which growth (SR leukemia) did it give?
A: 102%

Q: And the growth (RPMI-8226 leukemia)?
A: 104%

Q: What about the growth (OVCAR-8 ovarian) of the same compound?
A: 50.9%

Q: What about the growth (OVCAR-5 ovarian) of the same compound?
A: 63.8%

Q: And the growth (OVCAR-4 ovarian)?
A: 52.1%

Q: What about the growth (SK-OV-3 ovarian) of the same compound?
A: 46.3%

Q: And the growth (IGROV1 ovarian)?
A: 48.6%

Q: And the growth (OVCAR-3 ovarian)?
A: 51.7%

Q: What about the growth (HS 578T breast) of the same compound?
A: 84.9%

Q: And the growth (NCI/ADR-RES ovarian)?
A: 21.8%

Q: `N#Cc1c(-c2ccccc2)cc(-c2ccccc2)n(CCCCCC(=O)Nc2ccccc2N)c1=O` was tested. Which growth (SR leukemia) did it give?
A: 18.5%

Q: What about the growth (RPMI-8226 leukemia) of the same compound?
A: -19.2% (active)

Q: What about the growth (OVCAR-8 ovarian) of the same compound?
A: 58.8%

Q: What about the growth (OVCAR-5 ovarian) of the same compound?
A: 66.4%

Q: And the growth (OVCAR-4 ovarian)?
A: 65.9%

Q: And the growth (SK-OV-3 ovarian)?
A: 90.4%

Q: What about the growth (IGROV1 ovarian) of the same compound?
A: 45.9%

Q: And the growth (OVCAR-3 ovarian)?
A: 59.2%

Q: And the growth (HS 578T breast)?
A: 76.2%

Q: And the growth (NCI/ADR-RES ovarian)?
A: 49%

Q: How did the growth (SR leukemia) turn out when `O=C1NC(=O)c2c1c1c3ccccc3ccc1c1[nH]c3ccc(Br)cc3c21` was run?
A: 11.4%

Q: And the growth (RPMI-8226 leukemia)?
A: -19.9% (active)

Q: What about the growth (OVCAR-8 ovarian) of the same compound?
A: 14.7%

Q: What about the growth (OVCAR-5 ovarian) of the same compound?
A: 29.7%

Q: What about the growth (OVCAR-4 ovarian) of the same compound?
A: 10.3%

Q: What about the growth (SK-OV-3 ovarian) of the same compound?
A: 31%

Q: And the growth (IGROV1 ovarian)?
A: 14.4%

Q: And the growth (OVCAR-3 ovarian)?
A: 8.73% (active)

Q: What about the growth (HS 578T breast) of the same compound?
A: 78.4%

Q: What about the growth (NCI/ADR-RES ovarian) of the same compound?
A: 3.52% (active)

Q: Which results are given for `COc1ccc(/C=N/C2=C(C#N)C(c3cccc(Cl)c3)c3c(ccc4ccccc34)O2)cc1` (configuration not stated)?
A: growth (SR leukemia): 17.7%; growth (RPMI-8226 leukemia): 17.4%; growth (OVCAR-8 ovarian): 47.1%; growth (OVCAR-5 ovarian): 62.3%; growth (OVCAR-4 ovarian): 52.8%; growth (SK-OV-3 ovarian): 52.4%; growth (IGROV1 ovarian): 32.9%; growth (HS 578T breast): 15.9%; growth (NCI/ADR-RES ovarian): 22.1%

Q: Which growth (SR leukemia) does the source give for `N#Cc1nn(-c2cc(=O)[nH]c3ccc(Cl)cc23)c(N)c1C#N` here?
A: 0.706% (active)

Q: And the growth (RPMI-8226 leukemia)?
A: -24.6% (active)

Q: What about the growth (OVCAR-8 ovarian) of the same compound?
A: 95.8%

Q: And the growth (OVCAR-5 ovarian)?
A: 105%

Q: What about the growth (OVCAR-4 ovarian) of the same compound?
A: 91.5%

Q: What about the growth (SK-OV-3 ovarian) of the same compound?
A: 74.6%

Q: And the growth (IGROV1 ovarian)?
A: 102%

Q: What about the growth (OVCAR-3 ovarian) of the same compound?
A: 108%

Q: What about the growth (HS 578T breast) of the same compound?
A: 103%

Q: What about the growth (NCI/ADR-RES ovarian) of the same compound?
A: 98.5%

Q: What does the source list for `CN1CCN(c2ccc(NC(=O)c3nc4ccc5[nH]ncc5c4c4c3CCCC4)cc2C(F)(F)F)CC1`?
A: growth (SR leukemia): 13.6%; growth (RPMI-8226 leukemia): 24.1%; growth (OVCAR-8 ovarian): 3.3% (active); growth (OVCAR-5 ovarian): 85.5%; growth (OVCAR-4 ovarian): 65.2%; growth (SK-OV-3 ovarian): 100%; growth (IGROV1 ovarian): 4.75% (active); growth (OVCAR-3 ovarian): 11.5%; growth (HS 578T breast): 77.6%; growth (NCI/ADR-RES ovarian): 70%

Q: What does the source list for `OCCOCCN(Cc1ccccn1)Cc1cc(I)cc(I)c1O`?
A: growth (SR leukemia): 87.8%; growth (RPMI-8226 leukemia): 96.9%; growth (OVCAR-8 ovarian): 85.7%; growth (OVCAR-5 ovarian): 92.5%; growth (OVCAR-4 ovarian): 93.9%; growth (SK-OV-3 ovarian): 107%; growth (OVCAR-3 ovarian): 90.2%; growth (HS 578T breast): 109%; growth (NCI/ADR-RES ovarian): 6.52% (active)
